Data as given in PubChem BioAssay AID588458 (Sanford-Burnham Center for Chemical Genomics, 2011).
Where “and” joins values, the source holds several entries; their conditions need not be identical. Equal entries are not always repeated. The campaign covered roughly 360,000 compounds. About 3,000 (0.83%) were called active. Only a selection was taken, and actives are over-represented in it overall. Values without a mark were called inactive. Cut-off read from the data, not from the text of the source: active = inhibition above about 50%; inactive = the rest.

These molecules were tested against DNA (cytosine-5)-methyltransferase 1 (Homo sapiens) (UniProt P26358) (assay: human DNMT1 methyltransferase inhibitors, primary screen, biochemical, molecular beacon, fluorescence, HinP1I cleavage, uHTS (AID 588458)). Conditions: at 10 µM, stronger effect = higher value.
Chain of DNA (cytosine-5)-methyltransferase 1 (Homo sapiens) (P26358 504-1616 limits assumed): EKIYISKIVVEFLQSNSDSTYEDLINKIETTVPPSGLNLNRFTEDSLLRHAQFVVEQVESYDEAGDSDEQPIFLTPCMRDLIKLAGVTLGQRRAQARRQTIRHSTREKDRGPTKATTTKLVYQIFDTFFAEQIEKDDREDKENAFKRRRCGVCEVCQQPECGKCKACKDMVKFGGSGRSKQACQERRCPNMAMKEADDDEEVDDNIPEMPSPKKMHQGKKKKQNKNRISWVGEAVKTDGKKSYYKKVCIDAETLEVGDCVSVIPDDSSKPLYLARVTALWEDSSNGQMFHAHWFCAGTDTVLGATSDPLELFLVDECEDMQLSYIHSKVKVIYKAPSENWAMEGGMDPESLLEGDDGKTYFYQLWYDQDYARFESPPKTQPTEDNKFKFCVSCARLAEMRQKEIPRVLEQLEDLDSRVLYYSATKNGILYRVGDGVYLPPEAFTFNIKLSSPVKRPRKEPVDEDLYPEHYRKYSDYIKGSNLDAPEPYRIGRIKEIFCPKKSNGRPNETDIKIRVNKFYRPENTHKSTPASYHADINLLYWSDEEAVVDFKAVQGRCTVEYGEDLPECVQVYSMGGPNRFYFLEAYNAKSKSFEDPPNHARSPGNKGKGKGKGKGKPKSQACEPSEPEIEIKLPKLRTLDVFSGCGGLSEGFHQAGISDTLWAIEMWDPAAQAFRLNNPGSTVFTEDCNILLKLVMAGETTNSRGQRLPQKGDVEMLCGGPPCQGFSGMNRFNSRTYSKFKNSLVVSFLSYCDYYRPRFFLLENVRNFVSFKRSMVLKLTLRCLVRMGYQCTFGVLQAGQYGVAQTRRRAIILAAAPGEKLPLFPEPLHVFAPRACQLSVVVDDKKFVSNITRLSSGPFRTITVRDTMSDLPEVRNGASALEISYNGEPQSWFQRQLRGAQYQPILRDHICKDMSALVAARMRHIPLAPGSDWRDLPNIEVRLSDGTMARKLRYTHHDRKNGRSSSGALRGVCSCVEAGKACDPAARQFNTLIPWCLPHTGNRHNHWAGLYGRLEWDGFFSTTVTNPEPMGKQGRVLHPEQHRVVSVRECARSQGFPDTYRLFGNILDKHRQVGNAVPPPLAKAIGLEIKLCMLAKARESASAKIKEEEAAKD
For COc1ccc(N2C(=O)/C(=C/c3ccco3)C(=O)NC2=S)cc1, the inhibition (reported as % activation of signal) was 97.9% (active).
For Cc1ccc(-c2nc3ccccc3c(=O)n2-c2ccc(Br)cn2)cc1, the inhibition (reported as % activation of signal) was -0.14%.
With CC1=C(C(=O)Nc2ccccc2)SCCO1 the inhibition (reported as % activation of signal) was 87.4% (active).
Work on COc1ccc(NC(=O)N2Cc3ccccc3-n3nncc3C2)cc1 yielded an inhibition (reported as % activation of signal) of 7.01%.
With Cc1cc(/C=C2/C(=O)NC(=O)N(Cc3ccco3)C2=O)c(C)n1-c1ccc(C(=O)O)cc1 the inhibition (reported as % activation of signal) was 51.8% (active).
COC(=O)C1=C(c2c(C)noc2C)C[C@@H]2CC[C@H]1N2C(=O)NCc1ccc2c(c1)OCO2 was tested, and the inhibition (reported as % activation of signal) was 2.7%.
For CC(C)n1c(=O)c(C=Nc2ccc(Br)cc2)c(O)n(Cc2ccco2)c1=O, the inhibition (reported as % activation of signal) was 3.48%.
For Oc1ccc2c3c1OC1[C@H](O)CC[C@@]4(O)[C@@H](C2)N(CC2CC2)CC[C@]314 (stereo not given in full), the inhibition (reported as % activation of signal) was 3.17% and 0.16%.
Fc1ccc(C2N3CCCN23)cc1 (stereo not given) was tested, and the inhibition (reported as % activation of signal) was 0.57%.
Cc1ccc(-n2c(C)cc(/C=C3\C(=O)NC(=O)N(C)C3=O)c2C)cc1C was tested, and the inhibition (reported as % activation of signal) was 29.9%.
For COC(=O)C(O)(c1ccc(NC(=O)c2ccco2)c(OC)c1)C(F)(F)F (stereo not given), the inhibition (reported as % activation of signal) was 2.7%.
CC1CNCCN1c1ccc(Cl)cc1 (stereo not given) gave an inhibition (reported as % activation of signal) of -33.5%.
For CCN1CCN(C(=O)Cc2coc3cc(C)cc(C)c23)CC1, the inhibition (reported as % activation of signal) was 2.55%.
Cc1cc(C=C2C(=O)NC(=O)NC2=O)c(C)n1-c1ccncc1 showed an inhibition (reported as % activation of signal) of 5.18%.
Work on O=P(OC1=CCCCC1)(c1ccccc1)c1ccccc1 yielded an inhibition (reported as % activation of signal) of -0.46%.
Cc1cc(-c2ccc(N)c(C)c2)ccc1N gave an inhibition (reported as % activation of signal) of -7.86%.
For Cc1c(C(=O)O)cccc1-n1c(C)cc(/C=C2\C(=O)NC(=O)N(c3ccc4c(c3)OCO4)C2=O)c1C, the inhibition (reported as % activation of signal) was 86.2% (active).
Work on COc1cc(C(=O)N2Cc3ccc(Br)cc3-n3nncc3C2)cc(OC)c1OC yielded an inhibition (reported as % activation of signal) of 3.06%.
In the case of O=C1NC(=O)N(Cc2ccco2)C(=O)/C1=C\c1cccn1CCOc1ccccc1, the inhibition (reported as % activation of signal) is reported as 52.4% (active).
CC12CCC3C(CCC4CC(=O)CCC43C)C1CC(=NO)C2=O (stereo not given) showed an inhibition (reported as % activation of signal) of 0.34%.
In the case of O=C1C2(Cl)C3(Cl)C4(Cl)C(Cl)(Cl)C5(Cl)C3(Cl)C1(Cl)C5(Cl)C24Cl (stereo not given), the inhibition (reported as % activation of signal) is reported as -6.15%.
Cc1cc(C)cc(NC(=S)NC2CC3CCCC(C2)N3Cc2cccs2)c1 (stereo not given) gave an inhibition (reported as % activation of signal) of -3.24%.
CC1=C(C(=O)Nc2ccccc2)S(=O)(=O)CCO1 showed an inhibition (reported as % activation of signal) of 2.83%.
O=C1NC(=O)N(Cc2ccco2)C(=O)/C1=C\c1ccc(-c2ccc(F)cc2)o1 was tested, and the inhibition (reported as % activation of signal) was 79.9% (active).
CCOC(=O)C(O)(c1ccc(N=Cc2ccccc2O)c(C)c1)C(F)(F)F (stereo not given) gave an inhibition (reported as % activation of signal) of 0.86%.
COC(=O)C1=C(c2ccc(OCc3ccccc3)cc2)C[C@@H]2CC[C@H]1N2C(=O)NCc1ccc(Cl)cc1 gave an inhibition (reported as % activation of signal) of -11.6%.
Work on CC(=NC1CCN(Cc2ccccc2)CC1)c1c(O)n(C)c(=O)n(C)c1=O yielded an inhibition (reported as % activation of signal) of 2.93%.
CCOC(=O)c1c(-c2ccccc2)oc2ccc(OC(=O)N(C)C)cc12 was tested, and the inhibition (reported as % activation of signal) was -3%.
Cc1ccnc(-n2c(C)cc(/C=C3\C(=O)NC(=S)N(C)C3=O)c2C)c1 gave an inhibition (reported as % activation of signal) of 5.36%.
With N#CC1=C(N)Oc2c(c(=O)oc3ccccc23)C1c1ccccc1OC(=O)c1cccs1 (stereo not given) the inhibition (reported as % activation of signal) was 0.68%.
